# Source: PubChem BioAssay (EPA / NIEHS)
# Calls of active or inactive are those of the source. How the source made its calls: active means hit-call score of the fitted dose curve at least 0.9, where 1 is the maximum; inactive means score below 0.9.
# Read-out: cysteine-aspartic acid protease (CASP8), CASP8 (gene 841)
# Test: LTEA_HepaRG_CASP8: Life Technologies and Expression Analysis (LTEA) Assay for cysteine-aspartic acid protease (CASP8) using HepaRG (AID 2283480)
# Settings: mRNA level, 48 h; actives raise or lower the signal
# Method in brief: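 Differentiated HepaRG cells in serum-free induction medium, 48 h exposure, eight-point half-log series from 100 uM in 0.5% DMSO, duplicates. CASP8 mRNA by qRT-PCR, normalized to ACTB, GAPDH, POLR2A; bidirectional fit versus DMSO.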
SMILES,outcome,AC50
CCCCC(O)(Cn1cncn1)c1ccc(Cl)cc1Cl (stereo unspecified),inactive,–
CC(C)N1C(=O)c2ccccc2NS1(=O)=O,inactive,–
O=C(Nc1ccccc1-c1ccc(Cl)cc1)c1cccnc1Cl,inactive,–
N#CN=C1SCCN1Cc1ccc(Cl)nc1,inactive,–
CCNC(=O)NC(=O)C(C#N)=NOC,inactive,–
Cc1c(COC(=O)[C@@H]2[C@H](/C=C(\Cl)C(F)(F)F)C2(C)C)cccc1-c1ccccc1,inactive,–
C=C(C)CN(CC)c1c([N+](=O)[O-])cc(C(F)(F)F)cc1[N+](=O)[O-],inactive,–
CC(C)C1(C)N=C(c2ncccc2C(=O)O)NC1=O (stereo unspecified),inactive,–
CCCC(=NOCC)C1=C(O)CC(CC(C)SCC)CC1=O (stereo unspecified),inactive,–
O=C1C2CC=CCC2C(=O)N1SC(Cl)(Cl)Cl (stereo unspecified),inactive,–
COCc1cnc(C2=NC(C)(C(C)C)C(=O)N2)c(C(=O)O)c1 (stereo unspecified),inactive,–
Cc1nc(N(C)C)nc(OC(=O)N(C)C)c1C,inactive,–
CC(C)N1C(=O)N(c2ccccc2)CSC1=NC(C)(C)C,inactive,–
Clc1cccc(C(Cl)(Cl)Cl)n1,inactive,–
CC1(C)CON(Cc2ccccc2Cl)C1=O,inactive,–
CN/C(=N\[N+](=O)[O-])NCc1cnc(Cl)s1,inactive,–
Cc1ccc(N=CN(C)C=Nc2ccc(C)cc2C)c(C)c1,inactive,–
CCN(CC)c1nc(C)cc(OP(=S)(OC)OC)n1,inactive,–

SMILES,outcome,AC50
COCC(C)N(C(=O)CCl)c1c(C)csc1C (stereo unspecified),inactive,–
CCOc1nc(C(Cl)(Cl)Cl)ns1,–,1.08 µM (active)
CCC(C)n1c(=O)[nH]c(C)c(Br)c1=O (stereo unspecified),inactive,–
Nc1cnn(-c2ccccc2)c(=O)c1Cl,inactive,–
N#Cc1c(Cl)cccc1Cl,inactive,–
CCN(CC)C(=O)C(C)Oc1cccc2ccccc12 (stereo unspecified),inactive,–
CC1(C)C(C(=O)OC(C#N)c2cccc(Oc3ccccc3)c2)C1(C)C (stereo unspecified),inactive,–
CC(C)Nc1nc(Cl)nc(NC(C)C)n1,inactive,–
N#Cc1c[nH]cc1-c1cccc2c1OC(F)(F)O2,inactive,–
Cn1c(-c2ccccc2)cc(-c2ccccc2)[n+]1C,–,89.2 µM (active)
CCCN(CC)CC1COC2(CCC(C(C)(C)C)CC2)O1 (stereo unspecified),inactive,–
CCNP(=S)(OC)O/C(C)=C/C(=O)OC(C)C (stereo unspecified),inactive,–
CS(=O)(=O)c1ccc(C(=O)C2C(=O)CCCC2=O)c([N+](=O)[O-])c1,inactive,–
COP(=S)(OC)Oc1ccc([N+](=O)[O-])c(C)c1,inactive,–
COC(=O)NC(=S)Nc1ccccc1NC(=S)NC(=O)OC,inactive,–
COc1cc(Cl)c(OC)cc1Cl,inactive,–
CC(C)(C)C(=O)C(Oc1ccc(Cl)cc1)n1cncn1 (stereo unspecified),inactive,–
CCCCOCN(C(=O)CCl)c1c(CC)cccc1CC,inactive,–
